# From PubChem BioAssay
# An excerpt weighted towards active compounds, which were near 2.7% of everything screened.
# Shn3 inh set2: reduces Shn3 3'UTR luciferase signal in osteoblasts; Clone20 osteoblast Shn3 3'UTR firefly luciferase, 24 h; AID 588674; inhibition, % at 12.5 µM; 0.52% of 360,000 active;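 active = mean inhibition of at least 75% with every replicate also reaching 75%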;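 also: 0% = median of neutral control wells and 100% = pilot-screen positive control compound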
# HIF-2a block: HIF-2a inhibition | 786-0 RCC cells HIF-2a reporter, luciferase luminescence, overnight | inhibition, % at 18.8 µM | 0.72% of 360,000 active | AID 624352;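 active = inhibition of the luminescence signal of 40% or more relative to plate controls, in a single-dose primary screen at 18.75 µM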
# MITF TRPM1 inh: reduces MITF-dependent TRPM1 promoter luciferase signal; SK-MEL-5 TRPM1 promoter luciferase, 24 h; 0.83% of 330,000 active; inhibition, % at 12.5 µM; AID 488899;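 active = mean inhibition across replicates of 60% or more, whatever share of single replicates reaches that level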
# CF NFkB block: blocks PAF-induced NF-kB reporter in cystic fibrosis cells; KKLEB NF-kB-GFP reporter, GFP fluorescence overnight; AID 588850; 0.86% of 360,000 active; inhibition, % at 5 µM;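 active = at least 50% inhibition at 5 µM, scaled per plate between neutral and stimulator controls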;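 also: PAF is a Pseudomonas aeruginosa culture filtrate used as stimulus; plate controls were PAF-stimulated DMSO wells for no effect and unstimulated DMSO wells for full effect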
# KKLEB cytotox: reduces viability of KKLEB cystic fibrosis airway cells; 0.36% of 360,000 active; activity change (cytotoxicity), % at 5 µM; AID 602141; KKLEB CF airway cells viability, ATPlite luminescence, overnight; stronger effect = lower value; cells stimulated with P. aeruginosa culture filtrate;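 active = corrected activity change at or below -50% at 5 µM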
# Peg3 prom inh: inhibitors of Peg3 promoter | HeLa PEG-Prom luciferase reporter, luminescence, overnight | inhibition, % at 20 µM | 1.7% of 360,000 active | AID 588405;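 active = inhibition of at least 50% at 20 µM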
# An asterisk follows results filed as active; / = no result shown.
SMILES,Shn3 inh set2,HIF-2a block,MITF TRPM1 inh,CF NFkB block,KKLEB cytotox,Peg3 prom inh
Cn1c(NCc2ccccc2F)nc2cc(-c3cccc(C(F)(F)F)c3)sc2c1=O,-1,-65,/,5,-4,9
CCN(CC)C(=O)c1ccc(/C=C/c2c[nH]c3ccccc23)[n+](C)c1,-25,15,10,-26,3,3
CC1(C(=O)NS(=O)(=O)C2CC2)CCN(C(=O)c2cccc(Cl)c2)C1 (stereo unspecified),0,4,/,-25,8,5
COc1cc(F)ccc1-c1csc(C(O)(c2ccccc2)C(F)(F)F)n1 (stereo unspecified),2,20,/,40,-7,39
COc1ccccc1NC(=O)N(Cc1cccs1)Cc1cc2cc3c(cc2[nH]c1=O)OCO3,20,32,31,21,-12,53*
CCOc1ccc(NS(=O)(=O)c2cc(C(=O)NCCN3CCOCC3)ccc2C)cc1,92*,0,-4,-16,-14,-2
CCOC(=O)C1(C)CCN1C(=O)c1cccs1 (stereo unspecified),-4,7,/,-12,5,10
Cc1cccc(NC(c2ccc(C)s2)c2ccc3ccc(C)nc3c2O)n1 (stereo unspecified),59,66*,15,41,-23,45
COCCNc1nc2cc(-c3cccc(Cl)c3)sc2c(=O)n1C,-7,-35,/,-38,-4,-22
CC(=O)N(CN1C(=O)CCC1=O)c1ccc(Cl)c(Cl)c1,19,16,30,-12,15,51*
C/C(=N\NC(=O)c1nnn(-c2nonc2N)c1CN(C)c1ccccc1)c1ccccn1,92*,18,24,6,0,68*
CCCn1ncc(CN2CCC(C(=O)Nc3cccc(-c4cccc(F)c4)c3)CC2)c1C,33,23,-10,-8,-8,60*
CCCNC(=O)C1(C)CCCN(Cc2ccccc2-c2ccccc2)C1 (stereo unspecified),-27,14,/,7,-4,9
COc1ccc(C(CCN(Cc2ccc(OC)c(OC)c2)C(C)=O)c2ccccc2)cc1 (stereo unspecified),-10,17,5,6,-10,16
CC1(C)CC(N2CCN(c3ccccc3)CC2)=CC(=[N+]2CCCC2)C1,86*,1,57,12,-10,12
CN1CCN(c2ncnc3c2ncn3[C@H]2CN(Cc3ccc(Cl)cc3)C[C@@H](CO)O2)CC1,-7,2,/,7,-2,-2
O=C(NCC1CC1)c1ccc(-n2ccnc2)c2ccoc12,-4,-27,/,8,2,-5
CC(=O)Nc1cc(-c2ccccc2N(C)C)cn2c(-c3ccc(S(C)(=O)=O)cc3)cnc12,-5,-5,/,-36,-10,4
COc1ccc(NC(=O)Nc2nnc(CC(=O)Nc3ccccc3)s2)cc1,1,1,4,15,0,-5
CC12C=CC(=O)C=C1CCC1C2C(O)CC2(C)C1CCC2(O)C(=O)CO (stereo unspecified),0,23,-7,64*,54,6
O=C(N/N=C/c1c(O)ccc2ccccc12)c1cccnc1,85,-10,49,4,0,52*
O=C(c1ccccc1)c1sc(Nc2ccc3c(c2)OCO3)nc1-c1ccccc1,13,-28,/,6,8,28
Cc1ccc(S(=O)(=O)N(C)C[C@@H]2OCc3cn(nn3)CCCC(=O)N([C@H](C)CO)C[C@H]2C)cc1,2,16,/,-13,8,0
CNC(=S)N(Cc1ccc(OC)cc1)Cc1cc2cc(C)ccc2[nH]c1=O,15,11,-4,5,2,13
COc1ccc(OC)c(N=c2ssnc2Cl)c1,-17,1,17,-4,-3,13
SMILES,Shn3 inh set2,HIF-2a block,MITF TRPM1 inh,CF NFkB block,KKLEB cytotox,Peg3 prom inh
COc1ccc(C(=O)C=Cc2ccc(OCc3ccccc3)c(OC)c2)cc1OC,0,21,/,0,-16,80*
Cc1ccc(NC2=Nc3ccccc3N3C2=Nc2c(c(C)nn2-c2ccccc2)C3c2ccc(O)c(O)c2)cc1 (stereo unspecified),34,15,13,-36,16,88*
COC(=O)c1ccc(-n2c(C)cc(C(=O)CCl)c2C)cc1,33,33,87*,10,-37,82*
O=C(Oc1c(CN2CCOCC2)cc(Cl)c2cccnc12)c1ccccc1F,40,3,68*,-7,-5,22
CCCCNC(=O)c1nc(-c2cc3ccccc3[nH]2)oc1-c1ccccc1,/,13,/,/,/,/
O=[N+]([O-])c1ccc(N2N=C(c3ccccc3)CC2c2ccccc2O)cc1 (stereo unspecified),56,0,3,41,-37,53*
COc1ccccc1NS(=O)(=O)c1cc(C(=O)NC2CC(C)(C)NC(C)(C)C2)ccc1Cl,-2,2,-11,11,-9,-18
Nc1cccc(-c2cc3ccccc3oc2=O)c1,10,41*,22,2,1,-61
O=c1[nH]c(Nc2nc3ccccc3o2)nc2c1CCCC2,80,-70,46,-22,21,58*
COc1cccc(-c2sc3ccc(OC)cc3c2-c2ccc(OCCN3CCCC3)cc2)c1,1,-22,23,12,-8,97*
CC1=NN(c2ccc(Cl)cc2)C(=O)C1C(c1ccccc1O)c1c(C)[nH]n(-c2ccc(Cl)cc2)c1=O (stereo unspecified),10,12,17,65*,-50*,11
CCCCC[C@@H](C)N1C[C@@H](COCc2ccccc2)Oc2cc(N3CCC[C@H]3COC)ccc2S1(=O)=O,/,6,/,/,/,/
CN1CCN(C2=Cc3cc(Cl)ccc3Sc3cc(F)ccc32)CC1,-47,36,-6,30,-23,94*
CCOC(=O)[C@]12CCCC=C1N(Cc1cccc3ccccc13)C(=O)[C@H](CC(=O)N1CCCC1)C2,/,13,/,/,/,/
CC1CCCN(C(=O)c2cccc(S(=O)(=O)NCc3ccccc3)c2)C1 (stereo unspecified),7,9,/,14,-11,0
